In PubChem BioAssay (NCATS):
Where “and” joins values, the source holds several entries; their conditions need not be identical. Identical values can stand only once. Inconclusive results are not listed. Calls of active or inactive are those of the source. Unless noted, calls follow the shape of the dose curve; as a rule, active = well fitted curve in the direction sought with a large enough effect; inconclusive = small, poorly fitted or top-dose-only effect, or another doubt; inactive = no such curve, though single readings can be large; an effect the other way counts as inactive or inconclusive.

Columns and labels:
[1] = Cell Viability - LYMP2-009 (AID 968); details: LYMP2-009 lymphoblastoid cell viability; series mostly up to 92.2 µM;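 also: cells exposed to compound for 24 h at 37 °C; nearly all actives have a fitted effect of over 55% in size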; also: potency is read from the fitted curve at half-maximal effect
[2] = Cell Viability - LYMP2-008 (AID 980); details: LYMP2-008 lymphoblastoid cell viability, qHTS; series mostly up to 92.2 µM; also: nearly all actives have a fitted effect of over 60% in size; also: potency is read from the fitted curve at half-maximal effect
How it was run: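 LYMP2-008 lymphoblastoid cells (2500/well) plated 5 h, then treated 24 h at 37 C in complete medium. Viability read as intracellular ATP by CellTiter-Glo luminescence after 30 min at room temperature; AC50 from Hill fits.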

[3] = molecular target: Vitamin D3 receptor (Homo sapiens) (UniProt P11473); assay: qHTS assay for small molecule antagonists of vitamin D receptor signaling (AID 588541; calls by dose curve;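 also: receptor activated by calcitriol during compound treatment; % is scaled to controls: 0 for no effect and ±100 for the full control effect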); details: HEK293T VDR-UAS-bla, beta-lactamase ratio, antagonist mode; series mostly up to 76.7 µM
How it was run: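 Antagonist-mode beta-lactamase reporter assay: HEK293T VDR-UAS-bla cells were exposed to titrated compound alongside 1-alpha,25-dihydroxyvitamin D3 at 3 nM final for 16 h. Values were normalized to the 50 nM agonist control and DMSO basal, with IC50 and efficacy from Hill equation fits.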

[4] = molecular target: Vitamin D3 receptor (Homo sapiens) (UniProt P11473); assay: qHTS assay for small molecule agonists of vitamin D receptor signaling (AID 588543; calls by dose curve;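 also: 0% = DMSO basal and 100% = reference agonist control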); details: HEK293T VDR-UAS-bla, beta-lactamase ratio, 16 h; series mostly up to 76.8 µM
How it was run: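 GeneBLAzer VDR-UAS-bla HEK293T cells in 2% charcoal-stripped FBS medium were dosed with compound titrations for 16 h at 37 °C; CCF4 β-lactamase readout (405 nm ex, 460/530 nm em). EC50 and efficacy from Hill fits, normalized to 50 nM calcitriol (100%) and DMSO (0%).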

[5] = molecular target: Thyroid hormone receptor beta (Homo sapiens) (UniProt P10828); assay: qHTS assay for small molecule antagonists of thyroid hormone receptor beta signaling (AID 588547; active = well fitted inhibition curve with a large enough effect in the signal ratio, with a control signal flat, not every such curve was filed as active; the % refers to the signal ratio;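 also: cells stimulated with 0.4 nM T3 agonist during compound exposure; % is scaled to controls: 0 for no effect and ±100 for the full control effect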); details: TR-UAS-bla HEK293, beta-lactamase ratio, antagonist mode, 18 h
How it was run: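 Inhibition of T3-driven (0.4nM final) beta-lactamase reporter activity was measured over 0.59 nM to 92 uM compound after 18 h at 37 C. The cells were GripTite HEK293 TR-UAS-bla in charcoal/dextran-stripped serum, with CCF4 ratio read-out and IC50 from Hill fits.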

[6] = molecular target: Voltage-gated inwardly rectifying potassium channel KCNH2 (Homo sapiens) (UniProt Q12809); assay: qHTS Assay for Small Molecule Inhibitors of the Human hERG Channel Activity (AID 588834); details: U2OS BacMam hERG, FluxOR thallium flux fluorescence; series mostly up to 92.2 µM;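 also: top concentration of the series differs between compounds; % is scaled to controls: 0 for no effect and ±100 for the full control effect; lower thallium flux fluorescence means stronger hERG block; nearly all actives have a fitted effect of over 50% in size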
How it was run: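 U2OS cells transduced with hERG via BacMam (MOI ~100), plated 2000/well, loaded with FluxOR thallium dye, compound ~10 min, then stimulation buffer; fluorescence decrease read kinetically; AC50 from Hill fits.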

[7] = qHTS assay for small molecule agonists of the antioxidant response element (ARE) signaling pathway (AID 651741; active = well fitted activation curve with a large enough effect in the signal ratio; the % refers to the signal ratio; also: potency is read from the fitted curve at half-maximal effect; as to activation: % of control where 0% means no effect); details: HepG2 ARE-bla reporter, beta-lactamase FRET ratio, 16 h; series mostly up to 96 µM
How it was run: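 Quantitative HTS in HepG2 cells stably expressing an ARE-beta-lactamase reporter; 16 h compound exposure at 37 C, followed by 2 h room-temperature incubation with LiveBLAzer B/G FRET substrate and fluorescence measurement.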

[8] = qHTS assay for small molecule disruptors of the mitochondrial membrane potential - 5 hr assay (AID 651755; calls by dose curve; also: nearly all actives have a fitted effect of over 40% in size; also: potency is read from the fitted curve at half-maximal effect); details: JC-1-type ratio dye; series mostly up to 92.2 µM
How it was run: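 HepG2, 2,000 cells/well, overnight attach; cpd or DMSO 5 hr, 37C/5% CO2; Mito-MPS 30 min 37C; fluor 490/535 + 540/590 nm.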

[9] = molecular target: Nuclear receptor ROR-gamma (Homo sapiens) (UniProt P51449); assay: qHTS assay for small molecule antagonists of the retinoid-related orphan receptor gamma (ROR-gamma) signaling pathway (AID 651802); details: ROR-gamma antagonist cell reporter assay; series mostly up to 92.2 µM;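 also: luciferase reporter luminescence driven by ROR response element; % is scaled to controls: 0 for no effect and ±100 for the full control effect; nearly all actives have a fitted effect of over 60% in size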
How it was run: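 CHO cells with TET-inducible ROR-gamma and RORE-luciferase reporter, dosed then doxycycline-induced. After 16 h at 37C, One-Glo luminescence read; decreased signal indicates antagonism.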

[10] = qHTS assay for small molecule agonists of the antioxidant response element (ARE) signaling pathway measured by Nrf2-dependant transcriptional activity - cell viability counter screen (AID 720653; active = well fitted curve in the direction sought with a large enough effect in the repeat runs; an effect the other way counts as inactive or inconclusive; also: potency is read from the fitted curve at half-maximal effect; as to max response: % is scaled to controls: 0 for no effect and ±100 for the full control effect); details: ARE-bla HepG2 viability, CellTiter-Glo ATP luminescence, 16 h; max response: stronger effect = lower value
How it was run: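 Cytotoxicity counter screen: intracellular ATP quantified by CellTiter-Glo luminescence in the same ARE-bla HepG2 plates, after 16 h compound exposure and a 2 h beta-lactamase substrate step.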

[11] = qHTS profiling for inhibitors of Plasmodium falciparum proliferation (AID 504749);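 also: 0% = DMSO vehicle and full inhibition = artemisinin control; nearly all actives have a fitted effect of over 60% in size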; details: P. falciparum in erythrocytes, SYBR Green DNA, 72 h, at 28.7 µM (top of the series)
How it was run: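 Infected RBCs, 0.3% parasitemia/2.5% Hct final; cpd 72 h, 37 C, 5% CO2; lysis buffer with saponin/triton/SYBR Green I, o/n RT dark; FI 485/535; norm. to artemisinin (0.29 uM) and DMSO.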

[12] = molecular target: Nuclear receptor subfamily 1 group I member 2 (Rattus norvegicus) (UniProt Q9R1A7); assay: qHTS assay for small molecule activators of the rat pregnane X receptor (rPXR) signaling pathway (AID 651751; call rule not given here; also: 0% is about no effect); details: rPXR reporter cells, luciferase (One-Glo), 24 h
[13] = Cell Viability - LYMP1-003 - Assay at 24 hr (AID 963); details: LYMP1-003 lymphoblastoid cell viability; series mostly up to 92.2 µM;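 also: plate controls were DMSO only for no effect and tetraoctylammonium bromide positive control for full effect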
How it was run: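 Human lymphoblastoid LYMP1-003 cells, 2500/well, treated 24 h at 37 C in complete medium. Viability read as intracellular ATP by CellTiter-Glo luminescence after 30 min at room temperature; AC50 from Hill-equation fits of qHTS concentration-response.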

[14] = molecular target: Estrogen receptor (Homo sapiens) (UniProt P03372); assay: qHTS assay for small molecule antagonists of estrogen receptor alpha signaling (AID 588513; active = well fitted curve in the direction sought with a large enough effect in the signal ratio, with a control signal flat, not every such curve was filed as active; the % refers to the signal ratio; also: % is scaled to controls: 0 for no effect and ±100 for the full control effect); details: ER-alpha-UAS-bla HEK293, beta-lactamase ratio, antagonist mode; series mostly up to 76.9 µM
How it was run: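 ER-alpha-UAS-bla GripTite HEK 293 cells in medium with 2% charcoal/dextran-treated FBS were preincubated 4 h at 37 C, dosed with compound (1:2 titration), stimulated with 0.5nM 17-beta-estradiol for 18 h, then read by CCF4 beta-lactamase fluorescence.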

[15] = molecular target: Estrogen receptor (Homo sapiens) (UniProt P03372); assay: qHTS assay for small molecule agonists of estrogen receptor alpha signaling (AID 588514; calls by dose curve; also: nearly all actives have a fitted effect of over 70% in size; also: potency is read from the fitted curve at half-maximal effect;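 as to activation: 0% = vehicle only and 100% = reference agonist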); details: ER-alpha-UAS-bla HEK293, beta-lactamase ratio, 18 h; series mostly up to 76.8 µM
How it was run: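 ER-alpha-UAS-bla GripTite HEK293 cells, 5000/well in 2% charcoal/dextran-stripped FBS medium, treated with compound titrations 18 h at 37 C. CCF4 beta-lactamase read by fluorescence after 2 h RT; normalised to 20 nM 17-beta-estradiol (100%) and DMSO (0%), Hill fit for EC50 and efficacy.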

[16] = qHTS assay for small molecule agonists of retinoid X receptor alpha signaling (AID 588544); details: HEK293T RXRa-UAS-bla, beta-lactamase reporter, 18 h; 530 nm emission
[17] = molecular target: Tumor necrosis factor (Homo sapiens) (UniProt P01375); assay: qHTS assay to identify small molecules that stimulate Tumor Necrosis Factor-alpha (TNF-alpha) secretion (AID 651757; active = well fitted curve in the direction sought with a large enough effect in the signal ratio; the % refers to the signal ratio; also: 0% is about no effect); details: Human cells, HTRF 665/615 ratio; series mostly up to 92.2 µM
How it was run: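 THP-1 cells (3000/well) exposed to compounds 17 hrs at 37 C. Secreted TNF-alpha detected by HTRF with cryptate- and XL665-labeled anti-TNF-alpha antibodies after 3 hr at room temperature.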

[18] = qHTS assay for small molecule antagonists of the retinoid-related orphan receptor gamma (ROR-gamma) signaling pathway - cell viability counter screen (AID 720652; active = well fitted curve in the direction sought with a large enough effect in the repeat runs; an effect the other way counts as inactive or inconclusive;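 also: compound exposure lasted 16 hr before ATP read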; also: potency is read from the fitted curve at half-maximal effect); details: RORgamma reporter cell line viability counter screen; series mostly up to 92.2 µM
How it was run: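 CHO cells carrying TET-inducible ROR and RORE-luciferase reporter, plated 5 hr, then dosed with compound plus doxycycline. After 16 hr at 37 C, viability read as intracellular ATP by CellTiter-Glo luminescence.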

[19] = qHTS assay for cell viability of the p53RE-bla HCT-116 cell line (AID 743292); details: p53RE-bla HCT-116 viability, ATP luminescence, 16 h; series mostly up to 95 µM; also: % is scaled to controls: 0 for no effect and ±100 for the full control effect; nearly all actives have a fitted effect of over 55% in size
How it was run: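 CellSensor p53RE-bla HCT-116 cells (4,000/well) pre-incubated 5 h at 37 C, then exposed to compounds in DMSO for 16 h at 37 C. Viability read as ATP content by CellTiter-Glo luminescence after 30 min at room temperature.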

[20] = qHTS assay for small molecule activators of the human pregnane X receptor (PXR) signaling pathway (AID 720659; call rule not given here; also: 0% is about no effect); details: DPX-2 HepG2 CYP3A4-luciferase, 24 h; series mostly up to 92.3 µM

Chain of Vitamin D3 receptor (Homo sapiens) (P11473 whole entry, looked up): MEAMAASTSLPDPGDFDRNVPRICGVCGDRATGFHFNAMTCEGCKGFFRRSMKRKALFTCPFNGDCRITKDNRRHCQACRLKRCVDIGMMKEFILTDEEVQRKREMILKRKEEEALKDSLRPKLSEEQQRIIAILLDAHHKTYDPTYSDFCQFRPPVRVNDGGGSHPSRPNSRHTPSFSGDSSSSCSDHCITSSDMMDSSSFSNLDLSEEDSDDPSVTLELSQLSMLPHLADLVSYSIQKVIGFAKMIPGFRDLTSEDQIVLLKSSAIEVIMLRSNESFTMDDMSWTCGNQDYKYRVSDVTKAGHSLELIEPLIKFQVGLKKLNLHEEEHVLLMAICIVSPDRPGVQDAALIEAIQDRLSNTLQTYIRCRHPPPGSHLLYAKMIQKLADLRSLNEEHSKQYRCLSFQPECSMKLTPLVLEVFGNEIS
Chain of Nuclear receptor ROR-gamma (Homo sapiens) (P51449 whole entry, looked up): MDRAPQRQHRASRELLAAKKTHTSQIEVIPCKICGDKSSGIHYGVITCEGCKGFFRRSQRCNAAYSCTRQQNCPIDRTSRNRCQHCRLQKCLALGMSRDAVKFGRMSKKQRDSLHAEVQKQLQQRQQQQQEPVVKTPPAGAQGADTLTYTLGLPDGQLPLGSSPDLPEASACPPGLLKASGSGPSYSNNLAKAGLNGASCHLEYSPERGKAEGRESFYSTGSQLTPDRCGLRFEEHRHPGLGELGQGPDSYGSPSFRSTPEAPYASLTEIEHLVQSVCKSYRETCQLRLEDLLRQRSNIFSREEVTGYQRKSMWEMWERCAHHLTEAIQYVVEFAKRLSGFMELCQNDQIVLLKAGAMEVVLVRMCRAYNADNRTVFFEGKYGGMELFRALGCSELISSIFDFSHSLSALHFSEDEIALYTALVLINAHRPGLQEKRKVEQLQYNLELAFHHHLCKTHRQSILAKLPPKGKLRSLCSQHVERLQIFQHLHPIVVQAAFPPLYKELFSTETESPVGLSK
Chain of Tumor necrosis factor (Homo sapiens) (P01375 whole entry, looked up): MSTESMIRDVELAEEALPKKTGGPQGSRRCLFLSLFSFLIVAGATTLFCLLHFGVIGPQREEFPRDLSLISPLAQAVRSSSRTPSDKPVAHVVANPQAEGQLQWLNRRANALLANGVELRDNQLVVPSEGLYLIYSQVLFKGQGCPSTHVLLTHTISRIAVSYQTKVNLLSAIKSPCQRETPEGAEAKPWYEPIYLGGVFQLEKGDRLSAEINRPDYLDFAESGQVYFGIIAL
Chain of Voltage-gated inwardly rectifying potassium channel KCNH2 (Homo sapiens) (Q12809 whole entry, looked up): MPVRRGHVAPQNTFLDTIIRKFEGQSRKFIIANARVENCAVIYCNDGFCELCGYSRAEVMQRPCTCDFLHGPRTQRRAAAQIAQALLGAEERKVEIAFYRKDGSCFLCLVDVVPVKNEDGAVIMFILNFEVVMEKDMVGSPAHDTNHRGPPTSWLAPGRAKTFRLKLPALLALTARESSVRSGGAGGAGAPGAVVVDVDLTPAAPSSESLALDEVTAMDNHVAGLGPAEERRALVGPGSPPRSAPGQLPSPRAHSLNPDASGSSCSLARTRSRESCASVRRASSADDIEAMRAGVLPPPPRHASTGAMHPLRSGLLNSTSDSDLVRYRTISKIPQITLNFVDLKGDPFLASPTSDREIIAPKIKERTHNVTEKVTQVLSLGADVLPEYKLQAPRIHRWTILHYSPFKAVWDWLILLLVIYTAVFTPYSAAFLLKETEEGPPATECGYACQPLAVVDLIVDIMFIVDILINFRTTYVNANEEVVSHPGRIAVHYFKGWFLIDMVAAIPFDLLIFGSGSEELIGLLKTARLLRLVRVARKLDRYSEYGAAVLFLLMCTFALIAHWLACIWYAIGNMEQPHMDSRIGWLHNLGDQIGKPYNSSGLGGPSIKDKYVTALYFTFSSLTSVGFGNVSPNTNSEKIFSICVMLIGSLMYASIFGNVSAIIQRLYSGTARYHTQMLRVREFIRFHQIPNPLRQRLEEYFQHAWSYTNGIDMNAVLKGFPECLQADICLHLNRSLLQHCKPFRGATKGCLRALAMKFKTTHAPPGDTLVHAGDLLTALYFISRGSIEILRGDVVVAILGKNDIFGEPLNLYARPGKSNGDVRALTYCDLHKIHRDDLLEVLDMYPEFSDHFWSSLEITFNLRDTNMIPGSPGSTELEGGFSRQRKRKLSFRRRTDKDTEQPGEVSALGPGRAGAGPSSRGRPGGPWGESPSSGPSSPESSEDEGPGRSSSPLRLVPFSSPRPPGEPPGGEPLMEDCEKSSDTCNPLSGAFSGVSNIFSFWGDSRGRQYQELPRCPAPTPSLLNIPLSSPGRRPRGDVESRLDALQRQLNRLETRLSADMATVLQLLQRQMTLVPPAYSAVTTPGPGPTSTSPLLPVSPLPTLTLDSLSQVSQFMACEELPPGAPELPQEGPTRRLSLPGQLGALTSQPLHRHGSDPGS
Chain of Nuclear receptor subfamily 1 group I member 2 (Rattus norvegicus) (Q9R1A7 whole entry, looked up): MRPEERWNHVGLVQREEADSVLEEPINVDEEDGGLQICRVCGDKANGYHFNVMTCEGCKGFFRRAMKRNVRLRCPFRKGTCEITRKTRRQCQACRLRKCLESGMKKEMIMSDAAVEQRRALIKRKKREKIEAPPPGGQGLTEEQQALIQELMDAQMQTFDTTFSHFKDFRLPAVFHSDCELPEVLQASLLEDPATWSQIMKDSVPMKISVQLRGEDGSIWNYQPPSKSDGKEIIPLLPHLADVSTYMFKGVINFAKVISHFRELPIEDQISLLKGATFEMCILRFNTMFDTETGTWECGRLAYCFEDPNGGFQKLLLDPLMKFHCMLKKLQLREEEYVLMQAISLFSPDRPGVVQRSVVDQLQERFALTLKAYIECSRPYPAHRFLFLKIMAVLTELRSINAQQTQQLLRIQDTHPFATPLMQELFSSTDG
Chain of Thyroid hormone receptor beta (Homo sapiens) (P10828 whole entry, looked up): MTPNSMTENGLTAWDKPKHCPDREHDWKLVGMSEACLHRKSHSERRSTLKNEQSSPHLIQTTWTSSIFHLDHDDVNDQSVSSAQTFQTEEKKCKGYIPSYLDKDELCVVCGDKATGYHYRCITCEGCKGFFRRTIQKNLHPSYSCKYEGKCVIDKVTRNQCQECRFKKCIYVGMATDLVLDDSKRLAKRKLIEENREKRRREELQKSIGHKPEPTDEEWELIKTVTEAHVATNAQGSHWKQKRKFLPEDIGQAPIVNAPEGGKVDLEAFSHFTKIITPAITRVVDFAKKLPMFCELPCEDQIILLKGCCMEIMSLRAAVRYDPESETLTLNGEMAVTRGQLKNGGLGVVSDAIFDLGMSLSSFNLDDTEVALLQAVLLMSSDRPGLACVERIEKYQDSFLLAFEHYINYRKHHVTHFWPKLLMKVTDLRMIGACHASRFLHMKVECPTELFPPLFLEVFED
Chain of Estrogen receptor (Homo sapiens) (P03372 whole entry, looked up): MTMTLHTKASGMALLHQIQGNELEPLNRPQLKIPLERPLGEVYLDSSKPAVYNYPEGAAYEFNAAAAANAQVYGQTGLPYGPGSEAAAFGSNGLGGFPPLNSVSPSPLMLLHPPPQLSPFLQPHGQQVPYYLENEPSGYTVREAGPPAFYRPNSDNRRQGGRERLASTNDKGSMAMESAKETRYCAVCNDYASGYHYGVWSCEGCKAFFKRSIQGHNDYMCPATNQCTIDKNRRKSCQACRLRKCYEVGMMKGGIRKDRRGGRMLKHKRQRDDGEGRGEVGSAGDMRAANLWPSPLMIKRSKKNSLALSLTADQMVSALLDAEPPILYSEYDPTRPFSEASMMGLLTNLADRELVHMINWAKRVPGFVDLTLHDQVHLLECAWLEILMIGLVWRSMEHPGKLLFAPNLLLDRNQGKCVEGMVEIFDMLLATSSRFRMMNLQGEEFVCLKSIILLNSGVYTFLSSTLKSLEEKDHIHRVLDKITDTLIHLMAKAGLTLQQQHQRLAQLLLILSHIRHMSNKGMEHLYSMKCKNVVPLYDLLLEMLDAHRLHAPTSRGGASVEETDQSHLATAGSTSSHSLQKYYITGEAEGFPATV

NC1=NC(S)C2N=CN=C2N1 (configuration not stated)
active: Potency [1] 15.8 µM | Potency [2] 3.16 µM | Potency [7] 33.5 µM | Potency [10] 5.01 µM
inactive: outcome [3] | outcome [4] | activity change % (negative = inhibition) [5] 18.1% | Potency [6] | Potency [8] | Potency [9] | activity, negative = inhibition ([11]; parasite line A) 3.76% | activity, negative = inhibition ([11]; parasite line B) -5.29% | max response [12] -3.62%

C=CCOC(=O)c1ccccc1C(=O)OCC=C
-9.89% and -14.8%: max response [16]
inactive: Potency [13] | Potency [1] | Potency [2] | Potency [14] | Potency [15] | activity change % (negative = inhibition) [5] -9.14% and 1.91% | Potency [6] | Potency [8] | outcome [17] | Potency [9] | Potency [18] | max response [10] -21% and -8.82% | Potency [19] | max response [12] -2.3% and 1.03% | outcome [20]

S=C1NC=NC2N=CNC12 (configuration not stated)
active: Potency [7] 23.7 µM
inactive: outcome [4] | Potency [6] | Potency [8] | Potency [9] | activity, negative = inhibition ([11]; parasite line A) -17.9% | activity, negative = inhibition ([11]; parasite line B) -14.3% | max response [12] -8.03% | outcome [20]

O=C1c2ccccc2C(=O)C1c1ccc2ccccc2n1
active: Potency [15] 1 µM | Potency [7] 1.37 µM and 1.5 µM | Potency [8] 1.68 µM | Potency [18] 33.5 µM
16.7%: max response [16]
inactive: Potency [13] | Potency [14] | outcome [3] | outcome [4] | activity change % (negative = inhibition) [5] -15.6% | Potency [6] | Potency [19]

Cc1ccc([N+](=O)[O-])c(C)c1
inactive: Potency [13] | Potency [1] | Potency [2] | Potency [14] | Potency [15] | outcome [3] | outcome [4] | activity change % (negative = inhibition) [5] -7.14% and -11% | Potency [6] | Potency [7] | Potency [8] | outcome [17] | Potency [9] | Potency [18] | max response [10] -3.32% and -3.26% | Potency [19] | max response [12] 3.04% and -0.0498% | outcome [20]
-5.33% and -0.658%: max response [16]

CCCCCCCCCCCCCCC1CO1 (configuration not stated)
-14.5% and -12.1%: max response [16]
inactive: Potency [13] | Potency [1] | Potency [2] | Potency [14] | Potency [15] | outcome [3] | outcome [4] | activity change % (negative = inhibition) [5] 8.79% | Potency [6] | Potency [7] | outcome [17] | Potency [9] | Potency [18] | max response [10] -2.08% and 0.668% | Potency [19] | max response [12] -5.5% and 2.15% | outcome [20]

CN(C)CCCCCCN(C)C
-13.8%: max response [16]
inactive: Potency [13] | Potency [1] | Potency [2] | outcome [3] | outcome [4] | activity change % (negative = inhibition) [5] 5.32% | Potency [7] | Potency [8] | outcome [17] | Potency [18] | max response [10] 1.08% | Potency [19] | activity, negative = inhibition ([11]; parasite line A) 13.6% | activity, negative = inhibition ([11]; parasite line B) -6.83%

O=C(O)CC(C(=O)O)C(CC(=O)O)C(=O)O (configuration not stated)
inactive: Potency [13] | Potency [1] | Potency [2] | Potency [14] | Potency [15] | outcome [3] | outcome [4] | activity change % (negative = inhibition) [5] -3.7% and -9.45% | Potency [6] | Potency [7] | Potency [8] | outcome [17] | Potency [18] | max response [10] -9.78% and -3.54% | Potency [19] | max response [12] -5.76% and 4.78% | outcome [20]
3.34% and -3.12%: max response [16]

C1OCOCO1
-5.21%: max response [16]
inactive: Potency [13] | Potency [1] | Potency [2] | activity change % (negative = inhibition) [5] 5.08% | Potency [6] | Potency [7] | Potency [8] | outcome [17] | Potency [9] | Potency [18] | max response [10] -3.94% | Potency [19] | activity, negative = inhibition ([11]; parasite line A) -0.0178% | activity, negative = inhibition ([11]; parasite line B) 3.44% | max response [12] -2.23% | outcome [20]
